# SARS PLpro yeast: SARS-CoV PLP inhibition in yeast. S. cerevisiae expressing SARS-CoV PLpro, growth rescue. Potency, µM (series often up to 32.9 µM), for inactives: at the highest dose activity, positive = growth rescue, actives largely listed as activators. hit rate 0.19% among 330,000. AID 485353; calls by dose curve; further: potency means the concentration at half of the fitted maximal effect; 0% is about no effect; nearly all actives have a fitted effect of over 55% in size
# Cycloheximide cs: affects cycloheximide protein synthesis inhibition readout, counter-screen; max response, %; AID 2314; hit rate 12% among 300,000; cell reporter, cycloheximide protein synthesis inhibition counterscreen; in the data active means max response mostly above about 13%, no sharp cut-off; inactive means mostly below about 14%; further: read at 38.3 µM for the half of the compounds with a filed dose; 0% is about no effect
# Pf growth 96h: P. falciparum growth inhibition at 96 hour, primary screen for plastid delayed-death inhibitors; P. falciparum luciferase reporter growth, 96 h; AID 504834; Potency, µM (top dose mostly 28.7 µM), inactives show top-dose activity change, negative = inhibition, hits mostly inhibitors; hit rate 6.9% among 320,000; further: potency means the concentration at half of the fitted maximal effect; on the % scale 0 is the no-effect control and ±100 the full control effect
#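 Parasite growth measured via integrated firefly luciferase reporter in P. falciparum. Infected erythrocytes at 2% hematocrit, 0.05% parasitemia final were treated 96 hours at 37 C under 5% CO2, and luminescence was read.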
# Shiga inhibitor: Shiga toxin inhibition | Vero cells, Shiga toxin protein synthesis inhibition reporter | inhibition, % at 38.7 µM | hit rate 9.2% among 290,000; in the data active means inhibition mostly above about 28%, no sharp cut-off; inactive means mostly below about 43%; further: 0% is about no effect
# Pf growth 48h: inhibits P. falciparum growth in the first generation, 48 h; P. falciparum luciferase growth in erythrocytes, 48 h; Potency, µM (doses to about 28.7 µM), inactives show at the highest dose activity change, negative = inhibition, usual class: inhibitors; hit rate 5.9% among 310,000; further: potency means the concentration at half of the fitted maximal effect; on the % scale 0 is the no-effect control and ±100 the full control effect
#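 Luminescence readout; reporter = integrated firefly luciferase in P. falciparum. RBC culture at 2% hematocrit, 0.1% parasitemia final, 37 C/5% CO2; decreased signal taken as growth inhibition.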
# AMA1 RON2 block: inhibitors of Plasmodium falciparum AMA1-RON2 interaction | hit rate 0.2% among 360,000 | AlphaScreen AMA1-biotinylated RON2 peptide binding | Potency, µM (top dose mostly 58.2 µM), for the others: at the highest dose activity change, negative = inhibition, most hits filed as inhibitors;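 further: potency means the concentration at half of the fitted maximal effect; 0% = vehicle wells and -100% = peptide control; nearly all actives have a fitted effect of over 45% in size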
#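 AMA1 (3D7) with his tag at 25 nM final met compounds first, then biotinylated RON2 peptide at 25 nM; detection used donor plus acceptor beads, 10 µg/mL apiece, read by AlphaScreen after 30 min at room temperature.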
# * hit, by the source's call; ? = inconclusive; . = no result shown; + = active, no number; [ ] = dose if it differs, or a comment. Most compounds without a hit are left out; they make up all but 19% or so of the library. Unless noted, the call rests on the fitted dose curve; in most records, active means well fitted curve in the direction sought with a large enough effect; inconclusive means small, poorly fitted or top-dose-only effect, or another doubt; inactive means no such curve, though single readings can be large; an effect the other way counts as inactive or inconclusive.
SMILES,SARS PLpro yeast,Cycloheximide cs,Pf growth 96h,Shiga inhibitor,Pf growth 48h,AMA1 RON2 block
Cn1c(NCCCO)nc2c1c(=O)n(Cc1ccccc1F)c(=O)n2C,6%,-3,-14%,-1,-9%,-9%
N/C(=N\OC(=O)COc1ccccc1)c1ccncc1,0%,43*,86%,83*,65%,5%
COc1ccc(NC(=O)Cn2c(C(C)C)nc(C)cc2=O)cc1Cl,-4%,-3,-13%,-14,?,16%
CC(=O)c1cc(C#N)c(SCc2ccccc2)nc1C,-7%,32*,212%,31,.,24%
CN(C(=O)c1ccc(Br)o1)C1CCCCC1,0%,33*,?,67*,41%,-12%
C/C(=N\N1CCCCCC1)c1c(O)n(-c2ccc(C)cc2)c(=O)[nH]c1=O,2%,43*,12µM*,+,?,-16%
CN1C2=C(C#N)C(c3ccccc3)(C(F)(F)F)NC(=O)N2c2ccccc21 (stereo unspecified),1%,0,7.4µM*,-16,.,6%
COc1ccc(C(=O)Nc2ccc3[nH]ncc3c2)cc1,0%,19*,133%,53*,158%,-10%
N#Cc1ccccc1OCC(=O)NC(=O)NCc1ccco1,0%,26*,171%,57*,112%,-2%
CCOC(=O)c1nnn(-c2ccc([N+](=O)[O-])cc2[N+](=O)[O-])c1C,-5%,9,2%,-13,12µM*,2%
CC1CCc2c(C(=O)Nc3nccs3)csc2C1 (stereo unspecified),-28%,37*,?,69*,?,-13%
O=C(NC(NNc1ccc([N+](=O)[O-])cc1)(C(F)(F)F)C(F)(F)F)c1ccccc1Cl,-41%,-3,?,-14,-6%,-10%
COc1cc(C2C(C#N)=C(N)Oc3cc(N)ccc32)cc(OC)c1OC (stereo unspecified),-20%,-1,?,-4,-22%,-6%
O=C1C=C(Nc2ccc(Cl)cc2)CC(c2ccc(Cl)cc2)C1 (stereo unspecified),-6%,36,?,75,9.3µM*,-3%
COc1ccc(/C=C2\CCC(C3CCCC3)C2=O)cc1 (stereo unspecified),0%,51*,?,93*,225%,-3%
COc1cccc(/C=C2\SC(=S)N(CC(=O)N(C)C3CCS(=O)(=O)C3)C2=O)c1 (stereo unspecified),-2%,1,4%,-3,-7%,-6%
CCOc1ccc(S(=O)(=O)Nc2cccc(C(=O)NCCCn3ccnc3)c2)cc1,0%,.,?,.,?,15%
Cc1cc(C)cc(NC(=O)c2cc(Cl)sc2Cl)c1,2%,30*,46%,23,24%,4%[2.32 µM]
CCOC(=O)Nc1cc(OCC)c(NC(=O)C2CC2)cc1OCC,5%,1,-19%,-3,1%,-2%
Cc1ncc([N+](=O)[O-])n1S(=O)(=O)c1cc(Cl)ccc1Cl,1%,-1,-20%,-7,15%,-10%
Cc1cc(C)n(-c2ccc(C(=O)Nc3ccc(C)c(S(=O)(=O)N(C)C)c3)cc2)n1,-3%,-2,12µM*,-4,?,13%
Nc1cc(C(F)(F)F)ccc1OCC1CCCO1 (stereo unspecified),-11%,26*,-21%,21*,2%,-7%
CCCn1nnc(NC(=O)c2ccc(-c3cccc(Cl)c3)o2)n1,-4%,41*,?,140*,58%,-13%
COc1ccccc1N(C)S(=O)(=O)c1ccc(C)c(C(=O)Nc2nccs2)c1,-2%,.,?,.,12µM*,29%
CCn1c(O)c(N=NC(=O)c2ccc(CSc3nncn3C)cc2)c2ccccc21,17%,-1,12µM*,-8,10µM*,-13%
SMILES,SARS PLpro yeast,Cycloheximide cs,Pf growth 96h,Shiga inhibitor,Pf growth 48h,AMA1 RON2 block
CN(C)C(/C=C/Nc1ccc(F)cc1F)=C(C#N)C#N,3%,9,17%,-5,10%,7%
COc1cc(OC)cc(-c2nnc3n2N=C(c2c(OC)cccc2OC)CS3)c1,.,-3,.,-4,.,.
Cc1cc(NC(=O)C2CC=CCC2C(=O)O)ccc1NC(=O)c1ccccc1 (stereo unspecified),24%,25,9.3µM*,25*,?,-11%
O=C1CC(N2CCOCC2)C(=O)N1Cc1ccc(N2CCCC2=O)cc1 (stereo unspecified),0%,-1,173%,-18,.,13%
O=C(CSc1nnc(-c2cccnc2)n1-c1ccccc1)Nc1ccccn1,-3%,-1,10µM*,25,16%,-14%
COc1ccc(OC)c(-c2csc(NC(=O)Cc3ccccc3F)n2)c1,-38%,28*,-10%,41*,?,-20%
CCC(=O)Nc1cccc(-c2cn3ccccc3n2)c1,7%,18*,12µM*,45*,146%,-3%[11.6 µM]
N/C(=N\N=C/c1ccc(F)cc1)N/N=C\c1ccc(F)cc1,3%,11*,?,22,0.74µM*,30%
O=C(CSc1ccc2nnc(-c3ccc(Cl)cc3)n2n1)N1CCc2ccccc21,-1%,-2,15%,-3,7%,0%
Cc1ccc2nc3c(cc2c1)CN(Cc1ccco1)C(=NCC1CCCO1)S3 (stereo unspecified),0%,-1,?,-5,?,-9%
N#CC1=C2C=Cc3ccccc3N2CCCC1=O,-4%,33*,4%[5.75 µM],45*,85%,-10%
COc1cc(C2C(C#N)=C(N)OC3=C2C(=O)CCC3)c([N+](=O)[O-])cc1OC (stereo unspecified),0%,-1,?,-1,4%,0%
CCCCNC(=O)C1(C)CCCCN1C(=O)c1ccc(C)c(F)c1 (stereo unspecified),.,.,.,.,.,5%
Cc1csc(SCC(=O)Nc2ccccc2C)n1,-8%,.,11%,.,31%,-12%
Cc1ccc(NC(=O)CSc2nc(O)cc(=O)n2C)cc1,-1%,-3,-1%,16,-4%,11%
Cc1ccc(C)c(S(=O)(=O)N2CCC(c3nc4c(nnn4Cc4ccc(F)cc4)c(=O)[nH]3)CC2)c1,1%,-4,68%,-8,?,1%
O=C(CSc1nc2ncc(Cl)cc2[nH]1)Nc1cccc(F)c1,0%,17,-5%,17,15%,-8%
CC(C)c1ccc(N2C(=NC(=O)C3CC3)SC3CS(=O)(=O)CC32)cc1 (stereo unspecified),1%,-1,40%,-6,4%,4%
COc1ccc(/C(C)=N\NC(=O)c2ccc3c(c2)OCO3)cc1OC,3%,39*,107%,49,15%,.
Nn1c(SCC(=O)Nc2cccc(S(N)(=O)=O)c2)nnc1C1CC1,0%,-2,55%,-5,10%,-2%
C[C@H](CO)N1C[C@H](C)[C@@H](CN(C)C(=O)CC2CC2)Oc2cc(Br)ccc2S1(=O)=O,.,.,.,.,.,16%
COc1ccc(S(=O)(=O)N2CCOC23CCN(S(=O)(=O)c2ccccc2)CC3)cc1,0%,.,32%,.,?,-3%
COc1ccc(-n2c(SCC(=O)Nc3ccccc3)nnc2-c2ccc(NS(=O)(=O)c3ccc(C)cc3)cc2)cc1,4%,-1,3.3µM*,50,.,12%
Cc1ccc(CNCc2cc3c(C(C)(C)C)nn(-c4ccccc4)c3[nH]c2=O)cc1,-14%,10,.,24,0.37µM*,11%

# Compound activity deposited in PubChem by National Center for Advancing Translational Sciences (NCATS).
